Active and inactive are the calls of the source. Unless noted, the rule behind the calls is not given here.
Legend:
[1] = compounds binding Alexa647 anti-His antibody – biochemical, small-molecule microarray, 635 nm fluorescence, artefact control for SMM control protein annotation, primary screen (AID 1128); settings: higher = more signal;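 note: score merges feature fluorescence with signal-to-noise for each printed compound spot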
[2] = test system: Human papillomavirus type 1a E7 protein (residues 1-88); assay: HPV1a E7 small-molecule binders, primary screen, biochemical, small-molecule microarray, residues 1-88, 635 nm (AID 1129); settings: small-molecule microarray binding, fluorescence 635 nm; higher = more signal
[3] = target: Focal adhesion kinase 1 (Homo sapiens) (UniProt Q05397); assay: PTK2 protein binding on printed compound slides – biochemical, small-molecule microarray, 635/667 nm fluorescence, BSA, DTT, primary screen (AID 1130); settings: 635 nm fluorescence, higher = more signal;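 note: composite of spot emission at 667 nm and signal to noise over triplicate slides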
Chain of Focal adhesion kinase 1 (Homo sapiens) (Q05397 whole entry, looked up): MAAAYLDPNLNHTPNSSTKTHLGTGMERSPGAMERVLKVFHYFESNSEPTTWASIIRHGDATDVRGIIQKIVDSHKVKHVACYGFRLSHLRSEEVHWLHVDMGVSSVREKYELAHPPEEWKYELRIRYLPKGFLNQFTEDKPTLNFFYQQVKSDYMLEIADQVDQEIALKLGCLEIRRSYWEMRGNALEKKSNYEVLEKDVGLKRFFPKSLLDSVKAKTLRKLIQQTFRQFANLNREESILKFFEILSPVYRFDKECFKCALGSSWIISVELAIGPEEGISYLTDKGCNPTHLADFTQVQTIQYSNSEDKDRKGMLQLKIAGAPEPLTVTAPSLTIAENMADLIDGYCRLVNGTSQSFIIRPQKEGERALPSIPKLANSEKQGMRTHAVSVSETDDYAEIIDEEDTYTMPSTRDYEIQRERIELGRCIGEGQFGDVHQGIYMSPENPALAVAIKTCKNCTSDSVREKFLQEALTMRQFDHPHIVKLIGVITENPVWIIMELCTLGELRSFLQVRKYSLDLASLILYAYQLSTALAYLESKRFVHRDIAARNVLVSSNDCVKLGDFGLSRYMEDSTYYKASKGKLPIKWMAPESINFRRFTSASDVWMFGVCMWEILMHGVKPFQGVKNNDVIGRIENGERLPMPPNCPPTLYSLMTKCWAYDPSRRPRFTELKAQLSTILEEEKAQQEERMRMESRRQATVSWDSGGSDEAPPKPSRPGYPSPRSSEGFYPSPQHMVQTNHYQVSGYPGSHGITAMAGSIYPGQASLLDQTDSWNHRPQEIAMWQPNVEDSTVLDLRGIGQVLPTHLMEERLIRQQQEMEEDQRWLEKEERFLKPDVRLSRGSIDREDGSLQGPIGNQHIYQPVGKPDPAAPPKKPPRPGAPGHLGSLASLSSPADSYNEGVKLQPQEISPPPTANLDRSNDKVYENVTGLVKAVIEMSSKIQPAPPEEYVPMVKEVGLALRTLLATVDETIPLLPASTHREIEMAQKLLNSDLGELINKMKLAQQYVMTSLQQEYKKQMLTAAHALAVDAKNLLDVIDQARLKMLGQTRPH

[4] = test system: Fibrinogen (Alexa647-labelled); assay: Alexa647-fibrinogen binding to printed small molecules – biochemical, small-molecule microarray, 635/667 nm fluorescence, artefact control for SMM control-protein annotation, profiling panel (AID 1131); settings: fibrinogen-A647 binding fluorescence, higher = more signal;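 note: z-score merges 667 nm fluorescence with per-spot signal-to-noise over triplicate slides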
[5] = target: Follistatin (Homo sapiens) (UniProt P19883); assay: FST protein binding to printed compounds – biochemical, small-molecule microarray, 635/667 nm fluorescence, primary screen (AID 1132); settings: 635 nm fluorescence, higher = more signal
Chain of Follistatin (Homo sapiens) (P19883 whole entry, looked up): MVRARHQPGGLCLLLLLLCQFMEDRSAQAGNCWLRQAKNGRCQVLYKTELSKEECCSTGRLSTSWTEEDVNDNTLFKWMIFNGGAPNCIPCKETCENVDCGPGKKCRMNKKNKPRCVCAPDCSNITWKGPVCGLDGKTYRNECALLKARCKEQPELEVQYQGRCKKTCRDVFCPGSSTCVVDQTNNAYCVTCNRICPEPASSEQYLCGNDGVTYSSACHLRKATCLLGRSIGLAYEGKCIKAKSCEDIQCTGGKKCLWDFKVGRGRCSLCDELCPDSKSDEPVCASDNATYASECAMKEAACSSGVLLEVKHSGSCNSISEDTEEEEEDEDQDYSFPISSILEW

[6] = target: Fibroblast growth factor 2 (Homo sapiens) (UniProt P09038); assay: basic fibroblast growth factor binding to printed compounds – biochemical, small-molecule microarray, 635/667 nm fluorescence, primary screen (AID 1133); settings: FGF2, fluorescence 635/667, higher = more signal
Chain of Fibroblast growth factor 2 (Homo sapiens) (P09038 whole entry, looked up): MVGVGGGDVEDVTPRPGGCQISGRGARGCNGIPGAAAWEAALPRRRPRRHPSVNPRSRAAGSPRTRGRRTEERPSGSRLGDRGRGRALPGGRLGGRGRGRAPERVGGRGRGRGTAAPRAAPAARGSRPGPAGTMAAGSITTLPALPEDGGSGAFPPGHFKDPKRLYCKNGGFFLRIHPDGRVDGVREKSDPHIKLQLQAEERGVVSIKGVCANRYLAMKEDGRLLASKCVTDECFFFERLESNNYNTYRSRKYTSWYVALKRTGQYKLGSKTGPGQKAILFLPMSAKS

[7] = JC-1 mitochondrial potential readout, lung cancer cells – cell-based, A549, JC-1 fluorescence, basal, 24 h, 100 nL, profiling panel (AID 1138); settings: higher = more signal;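 note: A549 lung adenocarcinoma cells under basal conditions with no added stimulus; test concentration not given here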
[8] = test system: Lefty1; assay: Lefty1 protein binding to printed compounds – biochemical, small-molecule microarray, 635/667 nm fluorescence, primary screen (AID 1139); settings: fluorescence 635/667, higher = more signal
[9] = test system: wheat germ agglutinin (Triticum aestivum), Alexa647-labelled; assay: Alexa647-WGA lectin binding to printed small molecules – biochemical, small-molecule microarray, 635/667 nm fluorescence, artefact control for SMM control-protein annotation, profiling panel (AID 1140); settings: WGA-A647 binding, 635 nm fluorescence, higher = more signal;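 note: score merges 667 nm feature emission with signal to noise over triplicate slides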
[10] = target: Luciferin 4-monooxygenase (Photinus pyralis) (UniProt P08659); assay: inhibition of purified Photinus pyralis luciferase – biochemical, luminescence, purified enzyme, 2006 set, primary screen (AID 1141); settings: purified firefly luciferase, SteadyGlo luminescence, 30 min; higher = more signal, called active from +8 up or from −8 down;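 note: cell-free assay with purified firefly luciferase at 100 ng per well in PBS; test concentration not given here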
Chain of Luciferin 4-monooxygenase (Photinus pyralis) (P08659 whole entry, looked up): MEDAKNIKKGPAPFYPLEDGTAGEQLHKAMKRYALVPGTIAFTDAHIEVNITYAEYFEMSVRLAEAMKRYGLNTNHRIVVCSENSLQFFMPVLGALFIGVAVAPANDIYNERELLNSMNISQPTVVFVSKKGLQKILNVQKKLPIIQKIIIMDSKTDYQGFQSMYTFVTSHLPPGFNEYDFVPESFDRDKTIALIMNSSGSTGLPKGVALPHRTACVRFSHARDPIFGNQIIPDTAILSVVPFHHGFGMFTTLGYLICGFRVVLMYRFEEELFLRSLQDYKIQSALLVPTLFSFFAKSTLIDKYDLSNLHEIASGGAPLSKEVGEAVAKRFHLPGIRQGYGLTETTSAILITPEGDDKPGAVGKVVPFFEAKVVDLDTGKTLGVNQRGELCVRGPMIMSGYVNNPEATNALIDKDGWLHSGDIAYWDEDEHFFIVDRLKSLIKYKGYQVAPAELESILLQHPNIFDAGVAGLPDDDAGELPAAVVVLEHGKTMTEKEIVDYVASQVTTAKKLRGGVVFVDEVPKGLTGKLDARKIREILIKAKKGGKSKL

[11] = test system: Wnt5a (protein binding on small-molecule microarray); assay: small molecules binding Wnt5a protein – biophysical, small-molecule microarray, 635/667 nm fluorescence, primary screen (AID 1142); settings: 635 nm fluorescence, higher = more signal;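 note: fluorescence read at 667 nm with signal to noise per printed feature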
[12] = ATP-based viability of Huh7 replicon cells – cell-based, CellTiter-Glo luminescence, basal, 48 h, cytotoxicity control for HCV replication inhibitor project, primary screen (AID 1143); settings: higher = more signal, called active from +8 up or from −8 down;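 note: Huh7 hepatoma cells carrying a hepatitis C replication reporter with no stimulus; test concentration not given here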
[13] = Pseudomonas biofilm growth suppression – PAO1 strain, BacTiter-Glo luminescence, LB-PBS, primary screen (AID 1144); settings: P. aeruginosa PAO1 biofilm, 12 h, higher = more signal
[14] = basal CRE-LacZ reporter activity in PC12 – cell-based, unstimulated, primary screen (AID 1145); settings: no forskolin, luminescence, 4.5 h, higher = more signal, called active from +8 up or from −8 down
[15] = forskolin-driven CRE-LacZ activity in PC12 – cell-based, CRE-LacZ reporter, forskolin-stimulated, primary screen (AID 1146); settings: luminescence, 4.5 h, higher = more signal, called active from +8 up or from −8 down;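 note: PC12 cells with 6xCRE LacZ reporter stimulated by forskolin 10 µM; beta-galactosidase reporter signal reflecting CREB driven transcription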
[16] = target: Streptavidin (Streptomyces avidinii) (UniProt P22629); assay: compounds binding control protein streptavidin – biophysical, small-molecule microarray, 635/667 nm fluorescence, artefact control for SMM compound annotation, primary screen (AID 1147); settings: higher = more signal;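 note: signal reflects streptavidin binding to arrayed compounds as a control protein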
Chain of Streptavidin (Streptomyces avidinii) (P22629 whole entry, looked up): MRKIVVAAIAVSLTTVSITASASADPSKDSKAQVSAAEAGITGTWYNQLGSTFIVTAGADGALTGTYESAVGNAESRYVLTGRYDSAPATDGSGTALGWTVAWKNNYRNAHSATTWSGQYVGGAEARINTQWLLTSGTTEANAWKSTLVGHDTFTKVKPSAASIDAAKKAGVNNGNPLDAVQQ

[17] = probe aInhba binding on compound microarray – biochemical, small-molecule microarray, 635/667 nm fluorescence, primary screen (AID 1148); settings: higher = more signal;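 note: score merges 667nm spot fluorescence with signal-to-noise for antibody binding to printed compounds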
[18] = target: Torsin-1A (Homo sapiens) (UniProt O14656); assay: TOR1A wild-type binding on microarray – cell lysate, small-molecule microarray, lysate, 635/667 nm, primary screen (AID 1149); settings: COS7 hTOR1A-WT lysate, 635 nm fluorescence, higher = more signal
Chain of Torsin-1A (Homo sapiens) (O14656 whole entry, looked up): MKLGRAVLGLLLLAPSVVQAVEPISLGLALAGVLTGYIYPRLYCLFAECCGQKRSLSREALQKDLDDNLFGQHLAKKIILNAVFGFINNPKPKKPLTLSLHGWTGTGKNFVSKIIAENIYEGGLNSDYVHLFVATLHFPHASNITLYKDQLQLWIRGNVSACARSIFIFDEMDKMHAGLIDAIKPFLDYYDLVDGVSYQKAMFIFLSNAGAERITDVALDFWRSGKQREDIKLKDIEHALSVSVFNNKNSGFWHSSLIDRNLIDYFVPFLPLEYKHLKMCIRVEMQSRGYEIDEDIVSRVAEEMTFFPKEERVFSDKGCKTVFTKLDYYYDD

[19] = target: Torsin-1A (Homo sapiens) (UniProt O14656); assay: torsin A mutant lysate binding on microarrays – cell lysate, small-molecule microarray, COS7 lysate, 635/667 nm fluorescence, primary screen (AID 1150); settings: COS7 hTOR1A mutant lysate, 635 nm fluorescence, higher = more signal;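 note: score pools 667 nm emission and signal to noise measuring lysate protein binding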
[20] = test system: Sonic hedgehog protein (Shh); assay: Sonic hedgehog microarray binding compounds – biochemical, small-molecule microarray, 635/667 nm fluorescence, primary screen (AID 1151); settings: 635 nm fluorescence, higher = more signal;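 note: Shh protein binding to compounds spotted on small-molecule microarray slides; score combines spot fluorescence intensity with signal-to-noise across triplicate slides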

CCN(CC)c1ccc(N2CC=CC34O[C@@H]5/C=C\CCCOC(=O)C5[C@H]3C(=O)N(CCCCCCO)[C@@H]4C2=O)cc1 (stereo not given in full)
composite z-score [1]: 1.27
composite z-score [2]: -0.299
composite z-score [3]: -0.177
composite z-score [4]: -0.801
composite z-score [5]: -1.21
composite z-score [6]: -0.616
z-score [7]: 1.1
composite z-score [8]: -0.324
composite z-score [9]: -0.22
z-score [10]: -1.9 (inactive)
composite z-score [11]: -0.517
z-score [12]: -0.0416 (inactive)
z-score [13]: 0.194 (inactive)
z-score [14]: 0.475 (inactive)
z-score [15]: 0.458 (inactive)
composite z-score [16]: -0.41
composite z-score [17]: -0.0762
composite z-score [18]: -1.7
composite z-score [19]: -1.59
composite z-score [20]: 0.216

O=C1O[C@H](c2ccccc2)[C@H](c2ccccc2)N2[C@H]1[C@@H](C(=O)N1CCN(c3ncccn3)CC1)[C@]1(C(=O)Nc3ccc(C#CCCO)cc31)[C@H]2c1ccccc1OCCO
composite z-score [1]: 1.55
composite z-score [2]: 1.2
composite z-score [3]: 0.358
composite z-score [4]: 0.869
composite z-score [5]: 0.618
composite z-score [6]: 1.29
z-score [7]: 0.91
composite z-score [8]: 0.151
composite z-score [9]: 1.02
z-score [10]: -0.682 (inactive)
composite z-score [11]: 0.163
z-score [12]: -1.55 (inactive)
z-score [13]: 0.525 (inactive)
z-score [14]: 0.765 (inactive)
z-score [15]: -0.484 (inactive)
composite z-score [16]: 0.376
composite z-score [17]: 0.0714
composite z-score [18]: 0.506
composite z-score [19]: 0.686
composite z-score [20]: 0.371

COCCOC(=O)N1C(=O)[C@@]2(c3cc(C#CCNC(N)=O)ccc31)[C@H](C(=O)N1CCCCCCC1)[C@H]1C(=O)O[C@H](c3ccccc3)[C@H](c3ccccc3)N1[C@@H]2c1ccc(OCCO)cc1
composite z-score [1]: -0.456
composite z-score [2]: 0.492
composite z-score [3]: 0.423
composite z-score [4]: 0.577
composite z-score [5]: 1.15
composite z-score [6]: 0.126
z-score [7]: -1.6
composite z-score [8]: 0.577
composite z-score [9]: 0.534
z-score [10]: -1.19 (inactive)
composite z-score [11]: 0.0855
z-score [12]: -0.897 (inactive)
z-score [13]: -1.52 (inactive)
z-score [14]: 0.22 (inactive)
z-score [15]: -0.311 (inactive)
composite z-score [16]: 0.32
composite z-score [17]: 0.232
composite z-score [18]: 0.0121
composite z-score [19]: 0.145
composite z-score [20]: 0.438

COc1ccc([Si](C)(C)[C@@H]2[C@@H](CCO)O[C@]3(C(=O)N(Cc4cccc(N5C(=O)COc6ccccc65)c4)c4ccccc43)[C@H]2C)cc1
composite z-score [1]: 0.279
composite z-score [2]: 0.733
composite z-score [3]: 0.0257
composite z-score [4]: 0.415
composite z-score [5]: -0.0428
composite z-score [6]: 0.327
z-score [7]: -1.04
composite z-score [8]: 0.0695
composite z-score [9]: 0.764
z-score [10]: -0.123 (inactive)
composite z-score [11]: -0.0772
z-score [12]: -7.12 (inactive)
z-score [13]: -0.17 (inactive)
z-score [14]: 6.98 (inactive)
z-score [15]: 0.586 (inactive)
composite z-score [16]: 0.428
composite z-score [17]: 0.0633
composite z-score [18]: -0.277
composite z-score [19]: -0.491
composite z-score [20]: 0.45

COC(=O)[C@@]1(Cc2ccccc2)[C@H]2c3cc(C(=O)N(C)C)n(Cc4ccc(O)c(OC)c4)c3C[C@H]2CN1C(=O)c1ccccc1
composite z-score [1]: 2.42
composite z-score [2]: 1.11
composite z-score [3]: 1.12
composite z-score [4]: 0.418
composite z-score [5]: 0.465
composite z-score [6]: -0.875
z-score [7]: -1.29
composite z-score [8]: -0.239
composite z-score [9]: -0.0465
z-score [10]: 1.19 (inactive)
composite z-score [11]: 0.672
z-score [12]: -4.52 (inactive)
z-score [13]: -0.886 (inactive)
z-score [14]: -0.565 (inactive)
z-score [15]: 0.883 (inactive)
composite z-score [16]: 0.468
composite z-score [17]: 0.877
composite z-score [18]: 0.698
composite z-score [19]: 1.06
composite z-score [20]: -0.851

CCC[C@@H]1C[C@@]1(CCC)[C@@H](NC(=O)c1ccco1)c1ccc(Cl)cc1
composite z-score [1]: -0.348
composite z-score [2]: -1.71
composite z-score [3]: -0.386
composite z-score [4]: -0.495
composite z-score [5]: -0.388
composite z-score [6]: -0.882
z-score [7]: 0.523
composite z-score [8]: -0.769
composite z-score [9]: -0.493
z-score [10]: -0.31 (inactive)
composite z-score [11]: -0.114
z-score [12]: -2.99 (inactive)
z-score [13]: 0.789 (inactive)
z-score [14]: 0.58 (inactive)
z-score [15]: 0.974 (inactive)
composite z-score [16]: -0.489
composite z-score [17]: 0.0074
composite z-score [18]: -1.5
composite z-score [19]: -0.94
composite z-score [20]: -0.323

COC(=O)c1c(CC[C@@H](CO)NC(=O)N[C@@H](C)Cn2cc(C3(O)CCCC3)nn2)oc(C(C)=O)c1C(=O)OC
composite z-score [1]: 0.863
composite z-score [2]: -0.0221
composite z-score [3]: -0.118
composite z-score [4]: 0.188
composite z-score [5]: 0.511
composite z-score [6]: 0.0707
z-score [7]: -0.638
composite z-score [8]: 1.54
composite z-score [9]: 1.3
z-score [10]: 0.315 (inactive)
composite z-score [11]: -0.22
z-score [12]: -2.75 (inactive)
z-score [13]: -0.0355 (inactive)
z-score [14]: 0.861 (inactive)
z-score [15]: -0.144 (inactive)
composite z-score [16]: 0.0648
composite z-score [17]: 0.117
composite z-score [18]: 0.862
composite z-score [19]: 0.277
composite z-score [20]: 2.16

COCCCNC(=O)[C@@]1(Cc2ccccc2I)c2ccccc2C(=O)N(Cc2ccccc2Cl)[C@H]1c1ccc(CO)cc1
composite z-score [1]: 1.25
composite z-score [2]: 0.494
composite z-score [3]: 0.692
composite z-score [4]: 0.912
composite z-score [5]: 0.583
composite z-score [6]: -0.125
z-score [7]: 0.723
composite z-score [8]: 0.246
composite z-score [9]: 0.897
z-score [10]: 1.29 (inactive)
composite z-score [11]: -0.193
z-score [12]: -4.15 (inactive)
z-score [13]: -1.72 (inactive)
z-score [14]: -0.529 (inactive)
z-score [15]: -0.656 (inactive)
composite z-score [16]: 1.46
composite z-score [17]: -0.0538
composite z-score [18]: -0.0444
composite z-score [19]: -0.078
composite z-score [20]: 0.191

C[N+](C)(C)CCCCNC(=O)[C@H]1C[C@H]2C(=O)NCC(=O)N2[C@H]1c1ccc(O)cc1
composite z-score [1]: 3.01
composite z-score [2]: 0.241
composite z-score [3]: -0.169
composite z-score [4]: -0.0907
composite z-score [5]: 1.41
composite z-score [6]: 1.91
z-score [7]: 0.244
composite z-score [8]: 1.49
composite z-score [9]: -0.287
z-score [10]: -0.367 (inactive)
composite z-score [11]: 0.442
z-score [12]: 0.215 (inactive)
z-score [13]: -0.895 (inactive)
z-score [14]: -0.398 (inactive)
z-score [15]: -0.501 (inactive)
composite z-score [16]: 0.158
composite z-score [17]: 0.106
composite z-score [18]: 0.979
composite z-score [19]: 0.672
composite z-score [20]: 2.14

From PubChem BioAssay
